Inconclusive results are not listed. Active and inactive are the calls of the source. Calls follow the shape of the dose curve; as a rule, active = well fitted inhibition curve with a large enough effect; inconclusive = small, poorly fitted or top-dose-only effect; inactive = no such curve, though single readings can be large or run the other way.
tested on: Zika virus NS2B-NS3 protease (linked); assay: Optimization screen NINDS Rhodamine qHTS for Zika virus inhibitors: Linked NS2B-NS3 protease assay; conditions: fluorogenic rhodamine substrate; series mostly up to 105 µM
Source text: Avindra Nath, Ph.D., National Institute of Neurological Disorders and Stroke (NINDS), Bethesda, MD
Radhakrishnan Padmanabhan, Ph.D., Georgetown University (GU), Washington D.C.
Zika Virus causes congenital defects, including microcephaly and is associated with Guillain-Barre syndrome, eningoencephalitis and myelitis in infected adult. […] Using a target-based approach, we hope to establish a screening paradigm to uncover novel, cell-active NS2B-NS3 protease (Zika Virus) specific inhibitors from NCATS' collection of small molecules using qHTS.
Four assay panel was created to identify potential Zika Virus inhibitors. Namely, (1) GU unlinked NS2B-NS3 AMC tagged protease qHTS, (2) GU unlinked NS2B-NS3 Rhodamine tagged protease qHTS, (3) NINDS linked NS2B-NS3 AMC tagged protease qHTS, (4) NINDS linked NS2B-NS3 Rhodamine tagged protease qHTS. Active compounds were re-acquired and re-screened to confirm inhibition. Inhibitors were further screened against various confirmatory and counterscreens in dose response format.
Early Translation Branch (ETB)
National Center for Advancing Translational Sciences (NCATS), Rockville, MD
National Institute of Health (NIH), Bethesda, Maryland
For the linked assay, Nath lab (NINDS) provided the purified linked NS2B-NS3 protease which is consists of hydrophilic domain of NS2B linked to the NS3 protease domain by a flexible (-GGGGSGGGG-) linker. Control compound aprotinin is obtained from Thermo Scientific (#78432; Waltham, Massachusetts). Rhodamine110 substrate ([N-Cbz]-Nle-Lys-Arg-Arg-Rhod110-Arg-Arg-Lys-Nle-[N-Cbz]) was purchased from either Genscript or Bachem.
1536-well Protease (Rhodamine110 Substrate) Assay:
Briefly, 3 microL of enzyme (25 nM final concentration), in assay buffer (10 mM Tris-HCl pH 8.0 with 0.01% Tween 20) were dispensed into a 1,536-well solid-bottom black plate (Greiner Bio One, Monroe, NC). Twenty-three nL of compounds (final concentration range 7.28 nM to 114 microM) or control Aprotinin (final concentration range 3.47 nM to 114 microM) were transferred via Wako Pin-tool (Wako Automation, Richmond, VA). Samples were incubated (room temperature, protected from light) for 15 minutes followed by a 1 microL Rhodamine110 substrate addition (1.5 microM final concentration). Plates were then immediately read on a ViewLux High-throughput CCD imager (PerkinElmer, Waltham, MA) equipped with FITC fluorescence optics (480(20) nm excitation, 540(25) nm emission), then incubated (room temperature, protected from light) for 15 minutes (~15% conversion). The change in fluorescence intensity over the 15-minute reaction period was normalized against no-inhibitor and no-enzyme controls and the resulting percent inhibition data were fitted to a 4-parameter Hill equation. Aprotinin was used as intraplate control.

| Compound | outcome |
| --- | --- |
| C=CCN1CC[C@]23CCCCC2[C@H]1Cc1ccc(O)cc13 (stereo not given in full) | inactive |
| Cc1ccc2c(c1)[C@]13CCCC[C@@H]1[C@H](C2)N(C)CC3 | inactive |
| C[C@@H]1O[C@@H](O[C@H]2C[C@@H](O)[C@]3(CO)[C@H]4[C@H](O)C[C@]5(C)[C@@H](C6=CC(=O)OC6)CC[C@]5(O)[C@@H]4CC[C@]3(O)C2)[C@H](O)[C@H](O)[C@H]1O | inactive |
| CC[C@H](C)[C@H]1O[C@]2(C=C[C@@H]1C)C[C@@H]1C[C@@H](C/C=C(\C)[C@@H](O[C@H]3C[C@H](OC)[C@@H](O[C@H]4C[C@H](OC)[C@@H](O)[C@H](C)O4)[C@H](C)O3)[C@@H](C)/C=C/C=C3\CO[C@@H]4[C@H](O)C(C)=C[C@@H](C(=O)O1)[C@]34O)O2 | inactive |
| C[C@H]1O[C@@H](O[C@H]2[C@@H](O)C[C@H](O[C@H]3[C@@H](O)C[C@H](O[C@H]4CC[C@@]5(C)[C@H](CC[C@@H]6[C@@H]5CC[C@]5(C)[C@@H](C7=CC(=O)OC7)CC[C@]65O)C4)O[C@@H]3C)O[C@@H]2C)C[C@H](O)[C@@H]1O | inactive |
| C[C@@H]1[C@@H]2Cc3ccc(O)cc3[C@@]1(C)CCN2CCc1ccccc1 | inactive |
| C=CCN1CCC2(C)c3cc(O)ccc3C[C@H]1[C@H]2C | inactive |
| CC1OC(O[C@H]2C[C@@H](O)[C@]3(CO)[C@H]4[C@H](O)C[C@]5(C)[C@@H](C6=CC(=O)OC6)CC[C@]5(O)[C@@H]4CC[C@]3(O)C2)C(O)C(O)C1O (stereo not given in full) | inactive |
| C[C@H]1O[C@@H](O[C@H]2[C@@H](O)C[C@@H](O[C@H]3[C@@H](O)C[C@H](O[C@H]4CC[C@@]5(C)[C@H](CC[C@@H]6[C@@H]5CC[C@]5(C)[C@@H](C7=CC(=O)OC7)CC[C@]65O)C4)O[C@@H]3C)O[C@@H]2C)C[C@H](O)[C@@H]1O | inactive |
| CC1O[C@@H](O[C@@H]2C(O)C[C@H](O[C@@H]3C(O)C[C@@H](OC4CC[C@@]5(C)C6CC[C@]7(C)C(C8=CC(=O)OC8)CC[C@@]7(O)C6CC[C@@H]5C4)OC3C)OC2C)CC(O)[C@H]1O (stereo not given in full) | inactive |
| C[C@H]1O[C@@H](O[C@H]2[C@@H](O)C[C@H](O[C@H]3[C@@H](O)C[C@H](O[C@H]4CC[C@]5(C)C6CC[C@]7(C)[C@@H](C8=CC(=O)OC8)CC[C@]7(O)C6CC[C@@H]5C4)O[C@@H]3C)O[C@@H]2C)C[C@H](O)[C@@H]1O (stereo not given in full) | inactive |
| CC(C)OC(=O)Nc1ccccc1 | inactive |
| CC(C)=CCN1CC[C@@]2(C)c3cc(O)ccc3C[C@@H]1[C@@H]2C | inactive |
| C[C@@H]1O[C@@H](O[C@H]2C[C@@H](O)[C@]3(CO)C4C(CC[C@]3(O)C2)[C@@]2(O)CC[C@H](C3=CC(=O)OC3)[C@@]2(C)C[C@H]4O)[C@H](O)[C@H](O)[C@H]1O (stereo not given in full) | inactive |
| COC1C(O)C(C)O[C@@H](OC2CC[C@@]3(C)C4CC[C@]5(C)C(C6=CC(=O)OC6)CC[C@@]5(O)C4CC[C@@H]3C2)C1O (stereo not given in full) | inactive |
| C[C@@H]1[C@@H]2Cc3ccc(O)cc3[C@@]1(C)CCN2CC1CC1 | inactive |
| CO[C@H]1[C@@H](O)CC(OC2[C@@H](O)CC(OC3[C@@H](O)C[C@H](OC4CC[C@@]5(C)C(CCC6C5CC(O)[C@]5(C)[C@H](C7=CC(=O)OC7)CCC65O)C4)O[C@@H]3C)O[C@@H]2C)O[C@@H]1C (stereo not given in full) | inactive |
| C=CCN1CCC2(C)c3cc(O)ccc3CC1C2C (stereo not given) | inactive |
| CN1CC[C@@]23CCCC[C@@H]2[C@@H]1Cc1ccc(O)cc13 | inactive |
| CN1CC[C@@]23CCCCC2C1Cc1ccc(O)cc13 (stereo not given in full) | inactive |

Source: PubChem BioAssay AID1347155 (National Center for Advancing Translational Sciences (NCATS), 2019)
